# Test results: PubChem BioAssay AID1347172 (National Center for Advancing Translational Sciences (NCATS), 2019)
# Results filed as inconclusive are left out. A call without a number means that no potency is given here. Activity calls are given as the source filed them. Calls come from the whole dose curve; as a rule, active = well fitted inhibition curve with a large enough effect; inconclusive = small, poorly fitted or top-dose-only effect; inactive = flat fitted curve, though single readings scatter.
# Assay: Secondary qRT-PCR qHTS assay for selected Zika virus inhibitors
# Conditions: Vero cells ZIKV infection, NS5 RNA qRT-PCR, 24 h; series mostly up to 32.6 µM
# From the text: Assay Submitters (PI): Avindra Nath, Ph.D., National Institute of Neurological Disorders and Stroke (NINDS), Bethesda, MD Radhakrishnan Padmanabhan, Ph.D., Georgetown University (GU), Washington D.C. Zika Virus causes congenital defects, including microcephaly and is associated with Guillain-Barre syndrome, eningoencephalitis and myelitis in infected adult. […] Using a target-based approach, we hope to establish a screening paradigm to uncover novel, cell-active NS2B-NS3 protease (Zika Virus) specific inhibitors from NCATS' collection of small molecules using qHTS. […] Four assay panel was created to identify potential Zika Virus inhibitors. Namely, (1) GU unlinked NS2B-NS3 AMC tagged protease qHTS, (2) GU unlinked NS2B-NS3 Rhodamine tagged protease qHTS, (3) NINDS linked NS2B-NS3 AMC tagged protease qHTS, (4) NINDS linked NS2B-NS3 Rhodamine tagged protease qHTS. Inhibitors of the Zika virus primary screens are confirmed using qRT-PCR secondary assays, qRT-PCR mCherry orthogonal assay, and qRT-PCR viability counterscreen. Early Translation Branch (ETB) National Center for Advancing Translational Sciences (NCATS), Rockville, MD National Institute of Health (NIH), Bethesda, Maryland
# 384-well ZIKV qRT-PCR Assay: Vero cells were treated with the indicated compounds at different concentrations, infected with ZIKV (MOI=1) and incubated at 37 degrees C for 3 hours to permit virus invasion. After 3 hr, supernatant was removed, and cells were washed once to remove extracellular virus. After a further 21 hr incubation, infected cells were washed three times with cold PBS (4 degrees C). Plates were then process using the TaqmanGene Expression Cells-to-Ct Kit (ThermoFisher Scientific) following the manufactures protocol. Primers directed to the NS5 sequence (F-[…]; R-GCTCGGCCAATCAGTTCA) along with Taqman probe (FAM-[…]-BHQ; Biosearch Technologies) were used to quantify drug inhibition of viral load. Reactions were run at initial 95 degrees C for 10 min, then 40 cycles of 95 degrees C for 20 sec and 60 degrees C for 40 sec using a LightCycler 480 (Roche). Relative viral copy numbers were generated by normalizing to cells treated with vehicle.
SMILES,Potency,"activity change, negative = inhibition"
Nc1ccn([C@@H]2O[C@H](CO)[C@@H](O)C2(F)F)c(=O)n1,inactive,–
CC[C@H](C)[C@H]1O[C@]2(CC[C@@H]1C)C[C@@H]1C[C@@H](C/C=C(\C)[C@@H](O[C@H]3C[C@H](OC)[C@@H](O[C@H]4C[C@H](OC)[C@@H](O)[C@H](C)O4)[C@H](C)O3)[C@@H](C)/C=C/C=C3\CO[C@@H]4[C@H](O)C(C)=C[C@@H](C(=O)O1)[C@]34O)O2,3.98 µM (active),–
Cc1nc(C2CCCCC2)c(-c2ccc(S(N)(=O)=O)c(F)c2)o1,inactive,–
N#CC1(c2cccc(C(=O)Nc3cc(Oc4ccc5nc(NC(=O)C6CC6)sc5n4)ccc3F)c2Cl)CC1,inactive,–
N#CC1C(=O)Nc2scc(-c3ccc(-c4ccccc4O)cc3)c2C1=O (stereo not given),inactive,–
CC(=O)Nc1ccc([C@H](C)C(=O)Nc2ncc(C(C)C)s2)cc1,inactive,–
CCOc1ccc(-c2cc(NC(=O)c3c(F)cccc3F)c(C(=O)O)s2)cc1,inactive,–
CC(C)c1cc(C(C)C)c(CC(=O)NS(=O)(=O)Oc2c(C(C)C)cccc2C(C)C)c(C(C)C)c1,10 µM (active),–
Oc1c(Cl)cc(Cl)c(Cl)c1Cc1c(O)c(Cl)cc(Cl)c1Cl,35.5 µM (active),–
Oc1cc2ccccc2c2ccccc12,22.4 µM (active),–
CC(C)(Sc1ccc(CCN(CCCCC2CCCCC2)C(=O)NC2CCCCC2)cc1)C(=O)O,inactive,–
CC(=O)OC12CC(C)C(OC(=O)c3ccccc3)C1/C=C(/C)C(OC(=O)c1ccccc1)CC(=O)C(C)(C)/C=C/C(C)C2=O (stereo not given),inactive,–
O=C(O)C1(Cc2cccc(Nc3nccs3)n2)CCC(Oc2cccc(Cl)c2F)CC1 (stereo not given),inactive,–
O=C(O)c1ccc(S(=O)(=O)N(Cc2ccc(OC(F)(F)F)cc2)c2ncc(C(F)(F)F)cc2Cl)cc1,inactive,–
O=C(O)c1cccc(-c2ccc(-c3cn(C(=O)N4CCCCC4Cc4ccccc4)nn3)cc2)c1 (stereo not given),inactive,–
O=C(O)c1ccc(-n2nc(-c3ccccc3O)nc2-c2ccccc2O)cc1,inactive,–
CC(=O)N1c2ccc(-c3ccc(C(=O)O)cc3)cc2C(Nc2ccc(Cl)cc2)CC1C (stereo not given),inactive,–
C/C(=C\c1ccc(C(=O)O)cc1)c1ccc2c(c1)C(C)(C)CCC2(C)C,12.6 µM (active),–
Cc1ccc2nc(NS(=O)(=O)c3ccc(Cl)cc3)c(Nc3ccc(C(=O)O)cc3)nc2c1,inactive,–
CC(Oc1ccccc1)C(=O)Nc1ccc(C(=O)OCc2cc(=O)n3nc(C4CC4)sc3n2)cc1 (stereo not given),inactive,–
CN(CC(=O)N(Cc1ccc(C2CCCCC2)cc1)c1ccc(C(=O)O)cc1)S(=O)(=O)c1c(F)c(F)c(F)c(F)c1F,12.6 µM (active),–
O=C(O)CC1CCC(c2ccc(-c3ccc(Nc4ccc(C(F)(F)F)nc4)cn3)cc2)CC1 (stereo not given),inactive,–
CCc1oc2ccccc2c1C(=O)c1cc(Br)c(O)c(Br)c1,inactive,–
O=C(O)Cc1cc(I)c(Oc2ccc(O)c(I)c2)c(I)c1,inactive,–
CC(=O)O[C@@H]1C[C@]2(C)[C@@]3(CCC4[C@@]5(C)CC[C@H](O[C@@H]6O[C@H](C(=O)O)[C@@H](O)[C@H](O[C@@H]7O[C@H](CO)[C@H](O)[C@H](O)[C@H]7O[C@@H]7O[C@@H](C)[C@H](O)[C@@H](O)[C@H]7O[C@@H]7OC[C@](O)(CO)[C@H]7O)[C@H]6O[C@@H]6O[C@H](CO)[C@H](O)[C@H](O)[C@H]6O)C(C)(C)C5CC[C@]42C)O[C@@H](O)[C@]12C3CC(C)(C)[C@@H](OC(=O)/C=C/c1ccc(O)c(O)c1)[C@@H]2OC(=O)/C=C/c1ccccc1 (stereo not given in full),–,-6.06% [at 6.77 µM] (inactive)
COc1cc(C)c(C(=O)OC2C(C)OC(OC3CCC(C)C4C3C=C(C)C3/C(C)=C\CC/C(C)=C/C5(C)C=C(C(=O)O)C(C)CC56OC(=O)/C(=C(\O)C34C)C6=O)C(O)C2O)c(OC)c1 (stereo not given),–,-1.08% [at 8.13 µM] (inactive)
O=C(O)Cn1nnc(-c2cc(N3CCC(Oc4cc(F)ccc4Br)CC3)no2)n1,inactive,–
CN(Cc1ccc(C(=O)O)cc1)c1ccc(OCc2c(-c3c(Cl)cccc3Cl)noc2C2CC2)nc1C(F)(F)F,14.1 µM (active),–
O=C(O)c1ccc(CCCc2ccc(OCCc3ccc(F)cc3)cc2)o1,inactive,–
COc1c(C)c2c(c(O)c1C/C=C(\C)CCC(=O)O)C(=O)OC2,inactive,–
